Test [1] can be described thus: qHTS assay to test for compound auto fluorescence at 535 nm (green) in HEK293 cells (AID 720680). In general terms: qHTS replaces the single test concentration by a dilution series.
The nature of test [2]: qHTS assay to test for compound auto fluorescence at 460 nm (blue) in HEK293 cell free culture (AID 720681). An outline of the steps:
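Compounds were added to cell-free DMEM with 10% FBS and fluorescence read directly. The blue channel used 405 nm excitation and 460 nm emission, with triamterene as the reference fluorophore.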

Test [3] can be described thus: qHTS assay to test for compound auto fluorescence at 535 nm (green) in HEK293 cell free culture (AID 720682). An outline of the steps: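 Read-out: 485/535 nm fluorescence intensity, calibrated against fluorescein. Medium only (DMEM + 10% FBS, no cells); test compound or DMSO vehicle added by pintool before plate reading.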
The nature of test [4]: qHTS assay to test for compound auto fluorescence at 590 nm (red) in HEK293 cell free culture (AID 720683). An outline of the steps:
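Cell-free wells of DMEM with 10% FBS received compound, and intrinsic fluorescence was read at excitation/emission 540/590 nm. Values expressed as equivalence to Rose Bengal sodium.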

Test [5] in a line: qHTS assay to test for compound auto fluorescence at 590 nm (red) in HepG2 cell free culture (AID 720684). A digest of the protocol: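 Compounds are added to culture medium (MEM, 10% FBS) lacking cells, then fluorescence is read at excitation 540 nm, emission 590 nm, with Rose Bengal sodium as the equivalency standard.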
A short description of test [6]: qHTS assay to test for compound auto fluorescence at 460 nm (blue) in HepG2 cell free culture (AID 720685). A digest of the protocol: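 Compound (23 nL) or DMSO pinned into cell-free MEM with 10% FBS; blue fluorescence read at 405/460 nm excitation/emission, expressed as auto-fluorescence equivalency to triamterene.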
Test [7] can be described thus: qHTS assay to test for compound auto fluorescence at 535 nm (green) in HepG2 cell free culture (AID 720686).
The nature of test [8]: qHTS assay to test for compound auto fluorescence at 460 nm (blue) in HepG2 cells (AID 720687). A digest of the protocol:
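HepG2 cells in MEM with 10% FBS, attached overnight at 37 C, were exposed to compound or DMSO for 1 hr at 37 C, 5% CO2. Blue fluorescence was read at 405/460 nm, with triamterene as reference fluorophore.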

Test [9] is described as follows: qHTS assay to identify small molecule antagonists of the glucocorticoid receptor (GR) signaling pathway - cell viability counter screen (AID 720693). Further: nearly all actives have a fitted effect of over 55% in size. Further: potency means the concentration at half of the fitted maximal effect.
Test [10] can be described thus: qHTS assay for identifying genotoxic compounds that show differential cytotoxicity against isogenic chicken DT40 cell lines with known DNA damage response pathways - wild type cell line (AID 743012). Further: nearly all actives have a fitted effect of over 60% in size. Further: potency means the concentration at half of the fitted maximal effect. A digest of the protocol:
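Cells (DT40 wild type, 300/well) are treated with DMSO-dissolved compounds after a ~0.5 h pre-incubation and kept 40 h at 37 C/5% CO2. Viability is then measured by CellTiter-Glo luminescence following 30 min at room temperature.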

A short description of test [11]: qHTS assay for identifying genotoxic compounds that show differential cytotoxicity against isogenic chicken DT40 cell lines with known DNA damage response pathways - Rev3 mutant cell line (AID 743014). Further: nearly all actives have a fitted effect of over 55% in size. Further: potency means the concentration at half of the fitted maximal effect.
A short description of test [12]: qHTS assay for identifying genotoxic compounds that show differential cytotoxicity against isogenic chicken DT40 cell lines with known DNA damage response pathways - Rad54/Ku70 mutant cell line (AID 743015). Further: nearly all actives have a fitted effect of over 60% in size. Further: potency means the concentration at half of the fitted maximal effect.
The target of test [13] is Androgen receptor (Homo sapiens) (UniProt P10275). Kind of test: qHTS assay to identify small molecule agonists of the androgen receptor (AR) signaling pathway using the MDA cell line (AID 743040; further: nearly all actives have a fitted effect of over 20% in size). An outline of the steps:
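Human breast carcinoma MDA-kb2 reporter cells (MMTV-luc, AR/GR elements) were treated for 16 h at 37C in 0% CO2 following a 5 h settling period. Signal was quantified by ONE-Glo luminescence.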

The target is the same in test [14]. Put plainly: qHTS assay to identify small molecule antagonists of the androgen receptor (AR) signaling pathway using the MDA cell line (AID 743042; further: potency means the concentration at half of the fitted maximal effect; nearly all actives have a fitted effect of over 55% in size). An outline of the steps:
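MDA-kb2 breast carcinoma cells carrying MMTV-luciferase (AR/GR responsive) were co-treated with compounds and the agonist R1881 for 16 h at 37C. Inhibition read as ONE-Glo luminescence; CellTiter-Fluor fluorescence measured in parallel for cytotoxicity.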

A short description of test [15]: qHTS assay to identify small molecule antagonists of the androgen receptor (AR) signaling pathway - cell viability counter screen (AID 743033; further: nearly all actives have a fitted effect of over 45% in size; further: potency means the concentration at half of the fitted maximal effect).
A short description of test [16]: qHTS assay to identify small molecule antagonists of the androgen receptor (AR) signaling pathway using the MDA cell line - cell viability counter screen (AID 743041; further: nearly all actives have a fitted effect of over 45% in size; further: potency means the concentration at half of the fitted maximal effect). A digest of the protocol: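 Same-well cytotoxicity was assessed by CellTiter-Fluor in MDA-kb2 AR-luc cells after 16 h of compound treatment under R1881 agonism.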
Test [17] deals with Androgen receptor (Homo sapiens) (UniProt P10275). Put plainly: qHTS assay to identify small molecule agonists of the androgen receptor (AR) signaling pathway (AID 743036; active means well fitted activation curve with a large enough effect in the signal ratio in the repeat runs, with a control signal flat, not every such curve was filed as active; the % refers to the signal ratio). An outline of the steps: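 HEK293 cells stably carrying a UAS-driven beta-lactamase reporter (GeneBLAzer AR-UAS-bla-GripTite) were plated at 2,000 cells/well, rested 4 h at 37C, then exposed to compounds in DMSO for 16 h. LiveBLAzer B/G FRET substrate was added for 2 h at room temperature; fluorescence read.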

The target is the same in test [18]. Put plainly: qHTS assay to identify small molecule antagonists of the androgen receptor (AR) signaling pathway (AID 743035; active means well fitted inhibition curve with a large enough effect in the signal ratio in the repeat runs, not every such curve was filed as active; the % refers to the signal ratio; further: potency means the concentration at half of the fitted maximal effect). An outline of the steps: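 Antagonism is scored as loss of R1881-driven beta-lactamase reporter expression in HEK293 cells carrying the reporter under a UAS element, after 16 h co-treatment at 37C and a 2 h room-temperature FRET substrate read.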

Inconclusive results are not listed. Calls of active or inactive are those of the source. Unless noted, the call rests on the fitted dose curve; in most records, active means well fitted curve in the direction sought with a large enough effect in the repeat runs; inconclusive means weak or mixed curves; inactive means no such curve, though single readings can be large; an effect the other way counts as inactive or inconclusive.

Androgen receptor (Homo sapiens), sequence (P10275 whole entry, looked up): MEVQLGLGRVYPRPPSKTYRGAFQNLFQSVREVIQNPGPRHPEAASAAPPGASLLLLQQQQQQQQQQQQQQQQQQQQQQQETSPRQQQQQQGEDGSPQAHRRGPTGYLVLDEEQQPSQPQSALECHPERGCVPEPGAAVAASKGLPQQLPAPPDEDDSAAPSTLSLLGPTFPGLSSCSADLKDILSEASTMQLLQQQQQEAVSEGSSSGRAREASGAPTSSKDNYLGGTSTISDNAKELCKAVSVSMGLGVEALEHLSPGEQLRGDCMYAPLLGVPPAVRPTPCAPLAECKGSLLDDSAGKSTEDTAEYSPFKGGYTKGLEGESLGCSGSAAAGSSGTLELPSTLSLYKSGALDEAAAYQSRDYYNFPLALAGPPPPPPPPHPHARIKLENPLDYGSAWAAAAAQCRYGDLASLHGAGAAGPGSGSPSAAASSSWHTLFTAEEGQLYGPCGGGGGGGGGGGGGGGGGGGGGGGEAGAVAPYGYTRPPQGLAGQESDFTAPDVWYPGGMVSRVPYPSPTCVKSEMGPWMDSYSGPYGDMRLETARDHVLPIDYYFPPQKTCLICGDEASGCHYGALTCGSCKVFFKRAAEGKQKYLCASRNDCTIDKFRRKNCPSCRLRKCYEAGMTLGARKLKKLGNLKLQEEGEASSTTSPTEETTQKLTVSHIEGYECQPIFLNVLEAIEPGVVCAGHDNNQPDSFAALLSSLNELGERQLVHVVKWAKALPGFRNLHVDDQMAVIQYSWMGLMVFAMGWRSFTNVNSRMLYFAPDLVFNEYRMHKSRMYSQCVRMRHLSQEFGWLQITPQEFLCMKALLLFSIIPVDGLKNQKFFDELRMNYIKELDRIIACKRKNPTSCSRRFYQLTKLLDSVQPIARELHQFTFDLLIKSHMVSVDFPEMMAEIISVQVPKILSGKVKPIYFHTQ

For the compound `COc1cc(-c2ccc(-[n+]3nc(-c4ccccc4)nn3-c3ccc([N+](=O)[O-])cc3)c(OC)c2)ccc1-[n+]1nc(-c2ccccc2)nn1-c1ccc([N+](=O)[O-])cc1`, the Potency entry in [1], in test [2], in [3], in [4], in test [5] and in test [7] was “inactive” in each case. In addition, the Potency result in test [13] was “inactive”. Besides, the compound was classed as inactive in [6] and in [8]. The Potency in test [9] is 19 µM (active); in test [10], 5.96 µM (active); in test [11], 7.5 µM (active); in test [12], 5.31 µM (active); in [14], 29.8 µM (active).
For the compound `CC1(C)S[C@@H]2[C@H](NC(=O)[C@H](N)c3ccccc3)C(=O)N2[C@H]1C(=O)OCOC(=O)[C@@H]1N2C(=O)C[C@H]2S(=O)(=O)C1(C)C`, the Potency result in [1], in [2], in [3], in test [4], in test [5] and in test [7] was “inactive” in each case. For the same compound, the Potency entry in test [9], in test [10], in test [11], in test [12], in test [15] and in test [16] was “inactive” each time. For the same compound, the compound was called inactive in test [6] and in [8].
Regarding `Cc1cccc(Nc2ncccc2C(=O)O)c1C`, the Potency entry in [1], in [2], in test [3], in test [4], in test [5] and in test [7] was “inactive” each time. Besides, the Potency entry in test [9], in test [10], in test [11], in test [12], in test [15] and in [16] was “inactive” each time. For the same compound, the outcome in test [6] and in [8] was inactive.
On to `CCSc1ccc2c(c1)N(CCCN1CCN(C)CC1)c1ccccc1S2`, for which the Potency entry in test [1], in [2], in [3], in test [4], in test [5] and in [7] was “inactive” throughout. Further, the Potency result in test [9], in test [15] and in test [16] was “inactive” in each case. Further, the outcome in [6] and in test [8] was inactive. For the same compound, the figures for the Potency in [10], in test [11] and in [12] were 11.4 µM (active), 14.3 µM (active) and 11.4 µM (active), respectively.
For the compound `NC(=S)N=Nc1ccc(NN=C(N)N)cc1`, the Potency result in test [1], in test [2], in test [3], in test [4], in [5] and in test [7] was “inactive” in each case. For the same compound, the Potency result in test [9], in [17] and in test [13] was “inactive” throughout. Further, the compound was classed as inactive in test [6] and in test [8]. Also, the Potency was 2.66 µM (active) in [10]; 5.96 µM (active) in test [11]; 5.31 µM (active) in test [12]; 26.6 µM (active) in test [16]; 29.8 µM (active) in test [14].
`CC(C)(C)C(=O)OCOC(=O)[C@@H]1N2C(=O)[C@@H](N=CN3CCCCCC3)[C@H]2SC1(C)C`: the Potency entry in test [1], in test [2], in [3], in test [4], in test [5] and in test [7] was “inactive” in each case. The Potency entry in test [9], in [10], in test [11], in test [12] and in test [16] was “inactive” each time. The outcome in [6] and in test [8] was inactive.
With `CCOc1ccc(N=C(C)Nc2ccc(OCC)cc2)cc1`, the Potency entry in test [1], in [2], in [3], in [4], in test [5] and in test [7] was “inactive” each time. Also, the Potency result in [9] and in [16] was “inactive” in each case. The compound was called inactive in [6] and in test [8]. The Potency in [10], in test [11] and in [12] was 23.7 µM (active) each time.
As for `Cn1c(O)c(N=NC(N)=S)c2ccccc21`, the Potency result in test [1], in test [2], in [3], in [4], in test [5] and in test [7] was “inactive” each time. In addition, the Potency result in test [9] and in [16] was “inactive” in each case. The result in test [6] and in test [8] was inactive. The Potency is 5.31 µM (active) in test [10], 10.6 µM (active) in test [11], 8.41 µM (active) in [12] and 2.68 µM (active) in test [15].
Consider `CC1CC(OC(=O)C(O)c2ccccc2)CC(C)(C)C1` (stereo not given), for which the Potency result in [1], in [2], in test [3], in test [4], in test [5] and in [7] was “inactive” throughout. Moreover, the Potency entry in test [9], in [15] and in [16] was “inactive” each time. For the same compound, the result in [6] and in [8] was inactive. Besides, the Potency in test [10] is 11.9 µM (active); in test [12], 21.1 µM (active).
Regarding `CC(C(=O)O)c1ccc(C2CCCCC2)c2ccccc12` (stereo not given), the Potency result in [1], in [2], in [3], in [4], in [5] and in test [7] was “inactive” each time. The Potency result in test [9], in [10], in test [11], in test [12], in test [15] and in test [16] was “inactive” in each case. In addition, the outcome in test [6] and in test [8] was inactive.
With `O=C(Nc1ccc(Br)cc1)c1cc(Br)c(Br)s1`, the Potency result in test [1], in [2], in [3], in test [4], in [5] and in test [7] was “inactive” in each case. The Potency result in test [16] was “inactive”. For the same compound, the compound was classed as inactive in [6] and in test [8]. Besides, the Potency is 21.3 µM (active) in test [9], 26.6 µM (active) in [10], 26.6 µM (active) in [12] and 21.3 µM (active) in test [15].
For the compound `NC[C@@H]1O[C@H](O[C@H]2[C@@H](O)[C@H](O[C@@H]3[C@@H](O)[C@H](N)C[C@H](N)[C@H]3O[C@H]3O[C@H](CN)[C@@H](O)[C@H](O)[C@H]3N)O[C@@H]2CO)[C@H](N)[C@@H](O)[C@@H]1O`, the Potency entry in [1], in test [2], in [3], in [4], in test [5] and in test [7] was “inactive” each time. Further, the Potency entry in [9], in [10], in test [11], in test [12], in test [15] and in test [16] was “inactive” in each case. In addition, the result in [6] and in test [8] was inactive.
In the case of `Cc1cc(O)c2c(c1)O[C@@]1(C)CC[C@H]3C(C)(C)CCCC34CO[C@@H]2[C@H]41` (stereo not given in full), the Potency result in test [1], in test [2], in [3], in test [4], in test [5] and in [7] was “inactive” each time. Also, the Potency entry in test [17] and in test [13] was “inactive” each time. Moreover, the compound was classed as inactive in [6] and in test [8]. For the same compound, the Potency was 23.9 µM (active) in test [9]; 13.3 µM (active) in test [10]; 10.6 µM (active) in test [11]; 13.3 µM (active) in test [12]; 23.9 µM (active) in [18].
As to `O=C(NNCNNC(=O)c1ccncc1)c1ccncc1`, the Potency result in test [1], in [2], in test [3], in test [4], in test [5] and in test [7] was “inactive” each time. The Potency entry in test [9], in test [10], in [11], in [12], in test [15] and in test [16] was “inactive” each time. In addition, the compound was classed as inactive in test [6] and in [8].

Values taken from PubChem BioAssay (Tox21).
